Experimental data taken from PubChem BioAssay.
Calls of active or inactive are those of the source.

What was measured:
[1] = biological target: Albumin (Bos taurus) (UniProt P02769); assay: compounds binding labelled BSA control protein – biochemical, small-molecule microarray, Alexa647 label, 635/667 nm fluorescence, artefact control for SMM control protein annotation, profiling panel (AID 1118); settings: BSA-A647 binding, fluorescence 635 nm, higher = more signal;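 note: score merges 667 nm emission intensity and signal-to-noise per printed compound spot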
Albumin (Bos taurus), sequence (P02769 whole entry, looked up): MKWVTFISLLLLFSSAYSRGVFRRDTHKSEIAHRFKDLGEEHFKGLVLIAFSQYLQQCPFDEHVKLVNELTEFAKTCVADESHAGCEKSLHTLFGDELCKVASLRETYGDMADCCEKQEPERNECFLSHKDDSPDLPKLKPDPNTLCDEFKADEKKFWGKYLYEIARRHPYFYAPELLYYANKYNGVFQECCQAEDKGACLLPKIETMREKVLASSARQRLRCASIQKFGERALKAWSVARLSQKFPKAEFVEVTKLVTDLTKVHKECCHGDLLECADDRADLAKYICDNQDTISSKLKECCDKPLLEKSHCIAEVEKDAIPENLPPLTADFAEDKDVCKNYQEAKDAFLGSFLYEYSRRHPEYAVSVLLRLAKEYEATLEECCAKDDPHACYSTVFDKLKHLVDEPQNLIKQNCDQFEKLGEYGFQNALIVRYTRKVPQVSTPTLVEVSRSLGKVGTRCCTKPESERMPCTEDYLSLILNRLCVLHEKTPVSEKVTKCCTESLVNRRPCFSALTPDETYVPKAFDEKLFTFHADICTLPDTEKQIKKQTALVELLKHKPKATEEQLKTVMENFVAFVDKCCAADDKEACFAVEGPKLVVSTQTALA

[2] = probe aXIP binding to arrayed compounds – biochemical, NeuroSMM set, 635/667 nm fluorescence, primary screen (AID 1119); settings: small-molecule microarray, higher = more signal, called active from +8 up or from −8 down;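 note: probe is the protein aXip251-270 applied at 1 µg/mL to compound-printed slides; binding of probe to printed compounds measured as 667 nm fluorescence plus signal to noise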
[3] = probe aNOTCH3 binding on compound microarray – biochemical, small-molecule microarray, 635/667 nm fluorescence, primary screen (AID 1120); settings: higher = more signal;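 note: probe is a biotin-tagged antibody raised against NOTCH3 rather than NOTCH3 protein; score merges spot fluorescence near 667 nm with spot signal to noise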
[4] = probe aNOTCH2 binding on compound microarray – biochemical, small-molecule microarray, 635/667 nm fluorescence, primary screen (AID 1121); settings: higher = more signal;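 note: score merges feature fluorescence read at 667 nm with its signal to noise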
[5] = biological target: Carbonic anhydrase 2 (Homo sapiens) (UniProt P00918); assay: compounds binding carbonic anhydrase 2 – biochemical, small-molecule microarray, Alexa647-labelled CAII, profiling panel (AID 1122); settings: CAII-A647 binding fluorescence, higher = more signal
[6] = COS7 lysate on small-molecule microarray, probe aHis, 635 nm (AID 1123); settings: COS7 cell lysate, fluorescence, higher = more signal;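 note: z-score combines 667nm fluorescence intensity with signal-to-noise per printed compound spot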
[7] = probe aLAP1 signal on lysate-treated microarray – cell lysate, small-molecule microarray, COS7 lysate, primary screen (AID 1124); settings: probe aLAP1, fluorescence, higher = more signal;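 note: lysate comes from COS7 cells expressing LAP1 and is applied at 0.3 µg/mL; score merges spot fluorescence near 667 nm with signal-to-noise over triplicate slides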
[8] = tested on: Sam68 (KHDRBS1); assay: compounds binding KHDRBS1 protein – biochemical, small-molecule microarray, 635 nm fluorescence, primary screen (AID 1125); settings: higher = more signal;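 note: score merges 667 nm channel intensity with signal to noise over triplicate slides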
[9] = tested on: Chordin-like protein 2 (CHRDL2); assay: compounds binding chordin-like 2 – biochemical, small-molecule microarray, 635 nm fluorescence, primary screen (AID 1126); settings: fluorescence 635 nm, higher = more signal;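 note: printed compound slides probed with Chrdl2 protein at 4 µg/mL for 1 h at 4 C; score merges 667 nm emission intensity with signal to noise over three replicate slides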
[10] = biological target: Concanavalin-A (Canavalia ensiformis) (UniProt P02866); assay: compounds binding concanavalin A lectin – biochemical, small-molecule microarray, Alexa647 label, 635 nm, artefact control for SMM control protein annotation, primary screen (AID 1127); settings: ConA-A647 binding fluorescence, higher = more signal;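 note: z combines 667 nm emission intensity with signal-to-noise across three replicate slides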
Concanavalin-A (Canavalia ensiformis), sequence (P02866 whole entry, looked up): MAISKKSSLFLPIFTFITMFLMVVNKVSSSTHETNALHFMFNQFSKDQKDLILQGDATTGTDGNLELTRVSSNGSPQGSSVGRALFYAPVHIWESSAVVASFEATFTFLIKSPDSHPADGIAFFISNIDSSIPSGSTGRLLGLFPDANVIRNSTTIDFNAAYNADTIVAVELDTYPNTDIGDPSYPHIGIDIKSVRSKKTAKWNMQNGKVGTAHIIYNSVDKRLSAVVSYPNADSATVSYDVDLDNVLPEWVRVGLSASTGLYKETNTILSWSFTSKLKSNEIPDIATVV

[11] = compounds binding Alexa647 anti-His antibody – biochemical, small-molecule microarray, 635 nm fluorescence, artefact control for SMM control protein annotation, primary screen (AID 1128); settings: higher = more signal;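 note: score merges feature fluorescence with signal-to-noise for each printed compound spot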
[12] = tested on: Human papillomavirus type 1a E7 protein (residues 1-88); assay: HPV1a E7 small-molecule binders, primary screen, biochemical, small-molecule microarray, residues 1-88, 635 nm (AID 1129); settings: small-molecule microarray binding, fluorescence 635 nm; higher = more signal
[13] = biological target: Focal adhesion kinase 1 (Homo sapiens) (UniProt Q05397); assay: PTK2 protein binding on printed compound slides – biochemical, small-molecule microarray, 635/667 nm fluorescence, BSA, DTT, primary screen (AID 1130); settings: 635 nm fluorescence, higher = more signal;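 note: composite of spot emission at 667 nm and signal to noise over triplicate slides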
Focal adhesion kinase 1 (Homo sapiens), sequence (Q05397 whole entry, looked up): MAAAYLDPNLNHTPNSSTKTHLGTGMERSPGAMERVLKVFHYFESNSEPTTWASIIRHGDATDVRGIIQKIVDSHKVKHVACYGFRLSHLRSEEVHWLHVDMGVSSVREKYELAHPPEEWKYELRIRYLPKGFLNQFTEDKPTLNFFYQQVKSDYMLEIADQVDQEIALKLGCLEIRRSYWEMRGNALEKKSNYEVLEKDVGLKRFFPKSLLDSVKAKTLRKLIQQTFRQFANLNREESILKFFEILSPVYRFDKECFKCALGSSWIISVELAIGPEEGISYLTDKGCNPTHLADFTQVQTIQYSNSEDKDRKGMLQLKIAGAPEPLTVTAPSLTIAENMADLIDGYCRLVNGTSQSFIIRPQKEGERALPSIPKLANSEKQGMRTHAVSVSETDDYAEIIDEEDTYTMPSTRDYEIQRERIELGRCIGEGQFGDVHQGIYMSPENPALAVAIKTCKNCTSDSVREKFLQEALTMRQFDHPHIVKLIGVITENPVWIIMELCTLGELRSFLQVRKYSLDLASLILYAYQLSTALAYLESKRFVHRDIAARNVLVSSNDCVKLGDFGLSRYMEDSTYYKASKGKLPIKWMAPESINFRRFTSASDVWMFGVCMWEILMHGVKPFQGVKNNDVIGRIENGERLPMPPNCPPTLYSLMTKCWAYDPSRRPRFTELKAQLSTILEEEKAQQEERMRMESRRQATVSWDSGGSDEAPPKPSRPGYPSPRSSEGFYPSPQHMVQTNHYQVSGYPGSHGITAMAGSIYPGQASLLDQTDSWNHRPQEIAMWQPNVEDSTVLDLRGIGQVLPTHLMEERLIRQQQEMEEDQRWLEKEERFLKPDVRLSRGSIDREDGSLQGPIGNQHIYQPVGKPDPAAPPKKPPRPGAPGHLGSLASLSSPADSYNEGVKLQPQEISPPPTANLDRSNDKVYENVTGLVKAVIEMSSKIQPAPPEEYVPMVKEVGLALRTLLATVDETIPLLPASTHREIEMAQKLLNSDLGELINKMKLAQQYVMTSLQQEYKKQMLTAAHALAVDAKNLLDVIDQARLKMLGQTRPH

[14] = tested on: Fibrinogen (Alexa647-labelled); assay: Alexa647-fibrinogen binding to printed small molecules – biochemical, small-molecule microarray, 635/667 nm fluorescence, artefact control for SMM control-protein annotation, profiling panel (AID 1131); settings: fibrinogen-A647 binding fluorescence, higher = more signal;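 note: z-score merges 667 nm fluorescence with per-spot signal-to-noise over triplicate slides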
[15] = biological target: Follistatin (Homo sapiens) (UniProt P19883); assay: FST protein binding to printed compounds – biochemical, small-molecule microarray, 635/667 nm fluorescence, primary screen (AID 1132); settings: 635 nm fluorescence, higher = more signal
Follistatin (Homo sapiens), sequence (P19883 whole entry, looked up): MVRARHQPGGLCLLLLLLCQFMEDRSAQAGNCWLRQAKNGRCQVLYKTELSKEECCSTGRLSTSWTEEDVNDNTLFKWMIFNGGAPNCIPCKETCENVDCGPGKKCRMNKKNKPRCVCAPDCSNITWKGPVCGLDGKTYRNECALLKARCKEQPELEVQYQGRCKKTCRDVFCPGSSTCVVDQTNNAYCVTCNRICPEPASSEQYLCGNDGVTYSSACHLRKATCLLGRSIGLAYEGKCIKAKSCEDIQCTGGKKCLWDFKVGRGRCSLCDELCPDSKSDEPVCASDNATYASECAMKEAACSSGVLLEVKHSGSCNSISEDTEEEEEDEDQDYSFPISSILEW

[16] = biological target: Fibroblast growth factor 2 (Homo sapiens) (UniProt P09038); assay: basic fibroblast growth factor binding to printed compounds – biochemical, small-molecule microarray, 635/667 nm fluorescence, primary screen (AID 1133); settings: FGF2, fluorescence 635/667, higher = more signal
Fibroblast growth factor 2 (Homo sapiens), sequence (P09038 whole entry, looked up): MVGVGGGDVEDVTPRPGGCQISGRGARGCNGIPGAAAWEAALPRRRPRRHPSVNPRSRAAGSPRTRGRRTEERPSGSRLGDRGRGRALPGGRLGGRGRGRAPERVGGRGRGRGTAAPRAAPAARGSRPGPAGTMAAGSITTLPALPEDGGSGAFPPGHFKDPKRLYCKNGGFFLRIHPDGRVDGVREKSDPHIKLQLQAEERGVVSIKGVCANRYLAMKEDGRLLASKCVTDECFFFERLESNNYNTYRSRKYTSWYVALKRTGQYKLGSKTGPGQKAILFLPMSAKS

[17] = JC-1 mitochondrial potential readout, lung cancer cells – cell-based, A549, JC-1 fluorescence, basal, 24 h, 100 nL, profiling panel (AID 1138); settings: higher = more signal;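 note: A549 lung adenocarcinoma cells under basal conditions with no added stimulus; test concentration not given here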
[18] = tested on: Lefty1; assay: Lefty1 protein binding to printed compounds – biochemical, small-molecule microarray, 635/667 nm fluorescence, primary screen (AID 1139); settings: fluorescence 635/667, higher = more signal
[19] = tested on: wheat germ agglutinin (Triticum aestivum), Alexa647-labelled; assay: Alexa647-WGA lectin binding to printed small molecules – biochemical, small-molecule microarray, 635/667 nm fluorescence, artefact control for SMM control-protein annotation, profiling panel (AID 1140); settings: WGA-A647 binding, 635 nm fluorescence, higher = more signal;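 note: score merges 667 nm feature emission with signal to noise over triplicate slides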
[20] = biological target: Luciferin 4-monooxygenase (Photinus pyralis) (UniProt P08659); assay: inhibition of purified Photinus pyralis luciferase – biochemical, luminescence, purified enzyme, 2006 set, primary screen (AID 1141); settings: purified firefly luciferase, SteadyGlo luminescence, 30 min; higher = more signal, called active from +8 up or from −8 down;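 note: cell-free assay with purified firefly luciferase at 100 ng per well in PBS; test concentration not given here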
Luciferin 4-monooxygenase (Photinus pyralis), sequence (P08659 whole entry, looked up): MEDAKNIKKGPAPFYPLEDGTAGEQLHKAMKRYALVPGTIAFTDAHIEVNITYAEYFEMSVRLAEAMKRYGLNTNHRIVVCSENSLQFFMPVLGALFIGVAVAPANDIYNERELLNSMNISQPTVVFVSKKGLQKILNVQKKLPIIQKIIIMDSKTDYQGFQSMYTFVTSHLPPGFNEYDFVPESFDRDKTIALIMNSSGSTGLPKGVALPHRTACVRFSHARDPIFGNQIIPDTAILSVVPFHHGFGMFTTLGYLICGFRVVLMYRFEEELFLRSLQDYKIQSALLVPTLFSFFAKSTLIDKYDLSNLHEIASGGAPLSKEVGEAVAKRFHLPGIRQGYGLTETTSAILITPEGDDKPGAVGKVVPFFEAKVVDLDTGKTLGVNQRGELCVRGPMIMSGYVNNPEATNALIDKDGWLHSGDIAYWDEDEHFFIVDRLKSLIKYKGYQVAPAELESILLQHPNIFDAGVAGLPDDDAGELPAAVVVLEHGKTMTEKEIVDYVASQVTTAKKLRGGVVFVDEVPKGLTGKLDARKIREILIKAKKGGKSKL

Compound | composite z-score [1] | composite Z-score [2] | composite z-score [3] | composite z-score [4] | composite z-score [5] | composite z-score [6] | composite z-score [7] | composite z-score [8] | composite z-score [9] | composite z-score [10] | composite z-score [11] | composite z-score [12] | composite z-score [13] | composite z-score [14] | composite z-score [15] | composite z-score [16] | z-score [17] | composite z-score [18] | composite z-score [19] | z-score [20]
C=C[C@H](OC)[C@@H](OC(=O)Nc1ccc(OC)cc1)c1ccc(O)c(F)c1 | -1.15 | 0.111 (inactive) | -0.333 | -0.217 | 0.562 | 2.28 | 0.953 | 0.96 | -1.85 | -1.15 | 2.08 | 0.424 | -0.585 | -1.5 | -1.07 | -1.23 | -0.944 | -0.288 | -1.28 | -6.53 (inactive)
NCCCCCNC(=O)[C@@H]1C[C@@H]2C(=O)N[C@@H](Cc3ccccc3)C(=O)N2[C@@H]1c1ccc(O)cc1 | 0.507 | 0.839 (inactive) | -0.0716 | -0.108 | 0.231 | 2.21 | -0.304 | 1.24 | -0.129 | 0.968 | 1.85 | 0.958 | 0.255 | 0.89 | 1.28 | 0.871 | 0.972 | 0.865 | 0.86 | -0.365 (inactive)
O=C(CS)NCCCCCCNC(=O)[C@@H]1C[C@@H]2C(=O)NCC(=O)N2[C@@H]1c1cccc(OCCO)c1 | -0.607 | 0.359 (inactive) | -0.446 | -0.398 | 0.679 | 2.91 | 0.71 | 0.318 | 0.26 | 0.625 | 3.13 | 1.23 | 0.69 | -0.993 | 0.998 | 1.4 | 0.609 | -0.408 | -0.56 | -1.02 (inactive)
CN1C(=O)C2C=CC(C(O)c3ccccc3)N(N(c3ccccc3)c3ccccc3)C2C1=O (stereo not given) | 0.273 | 0.22 (inactive) | 0.215 | 0.105 | 0.763 | 0.321 | 1.34 | -0.494 | 0.781 | -0.529 | 1.95 | -0.54 | 0.112 | 0.384 | 1.34 | -0.0637 | -0.516 | 0.03 | 0.489 | 1.07 (inactive)
CC[C@@H]1C=C(C(=O)O)[C@H](c2ccc(Br)cc2)N1S(=O)(=O)c1ccc(C)cc1 | 0.66 | 0.142 (inactive) | 0.167 | -0.0649 | 0.709 | 2.01 | 0.98 | 0.93 | 0.173 | 0.882 | 0.153 | 1.04 | 0.453 | 0.886 | 0.076 | -0.0934 | -0.785 | 0.0429 | 0.554 | 0.942 (inactive)
COc1ccc(/C=C/C=O)cc1 | -0.85 | -0.174 (inactive) | -0.0032 | -0.0468 | -0.206 | -0.513 | 0.0998 | -0.235 | 0.309 | -0.415 | 0.0874 | -0.238 | -0.0113 | -1.76 | 0.853 | 0.138 | 0.769 | 0.321 | -0.367 | -0.756 (inactive)
CCCCCCc1nc(-c2cc(C)c(OC)c(C)c2)cc2c1[Si](C(C)C)(C(C)C)OC2 | -0.623 | 0.244 (inactive) | -0.0111 | -0.113 | 0.0878 | -0.241 | -0.0553 | 0.363 | 0.119 | 0.208 | -0.164 | 0.103 | 0.0497 | -0.419 | 0.578 | -0.143 | -0.693 | 0.275 | -0.239 | 1 (inactive)
Cc1ccc(S[C@]2(C(=O)NCCCN(C)C)CC(=O)N(Cc3cc(C(F)(F)F)cc(C(F)(F)F)c3)[C@@H]2c2ccc(CO)cc2I)cc1 | -0.39 | -0.86 (inactive) | 0.462 | -0.0492 | 0.773 | 0.961 | 0.135 | 0.375 | -0.395 | -1.79 | 0.336 | -0.77 | -0.0785 | -0.604 | -0.816 | -0.862 | 0.197 | -0.536 | 0.0799 | 0.828 (inactive)
NC(=O)NCC#Cc1ccc2c(c1)[C@]1(C(=O)N2)[C@H](c2ccccc2OCCO)N2[C@H](c3ccccc3)[C@H](c3ccccc3)OC(=O)[C@H]2[C@@H]1C(=O)Nc1nc2ccccc2s1 | 0.403 | 0.105 (inactive) | 0.288 | -0.123 | 0.237 | 1.63 | 0.0159 | 1.07 | -0.287 | 0.748 | 0.111 | 0.844 | 0.346 | 0.613 | 0.759 | 0.244 | -2.13 | 0.373 | 0.89 | 0.302 (inactive)
COC(=O)C(CC#Cc1ccc2c(c1)[C@]1(C(=O)N2)[C@H](C(=O)Nc2nc3ccccc3s2)[C@H]2C(=O)O[C@H](c3ccccc3)[C@H](c3ccccc3)N2[C@@H]1c1ccccc1OCCO)C(=O)OC | 0.987 | -0.323 (inactive) | 0.116 | -0.0859 | 0.663 | 1.69 | 0.636 | 1.3 | -0.154 | 1.14 | 1.41 | 1.24 | 1.04 | 0.964 | 0.931 | 0.452 | -2.25 | 0.625 | 1.29 | -0.293 (inactive)
